Coupling enz: qHTS Assay for Inhibitors of Fructose-1,6-bisphosphate Aldolase from Giardia Lamblia: Coupling assay counterscreen; coupling enzyme system counterscreen, AmpLite Red fluorescence; activity change, negative = inhibition, % at 58.2 µM, hits read low; 290,000 tested, 0.67% active; in the data active means activity change below about -30%
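Coupling enzymes only (glyceraldehyde-3-phosphate) + compound, at 57.5 uM final, 10 min RT; add substrate/coupling/AmpLite Red mix, 20 min RT; fluorescence ex 525/em 598 nm. Actives flag coupling-system interference.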
Sfp inh: qHTS Assay for Inhibitors of Bacillus subtilis Sfp phosphopantetheinyl transferase (PPTase). Biochemical Sfp PPTase activity, qHTS. Potency, µM, without a hit: largest response in the series, negative = inhibition, actives largely listed as inhibitors. 310,000 tested, 3.5% active;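 further: the enzyme is Sfp with the accession as filed and its product quenches rhodamine fluorescence; potency means the concentration at half of the fitted maximal effect; 0% = enzyme reaction without inhibitor and -100% = no enzyme wells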
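After 15 min at room temperature with compound, 15 nM Sfp received 5 uM rhodamine-CoA plus 12.5 uM BHQ-2-ybbR (50 mM Hepes pH 7.6, 10 mM MgCl2). Rate came from the fluorescence difference over 30 min, ex 525/em 598 nm.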
ELG1 repair inh: qHTS screen for small molecules that inhibit ELG1-dependent DNA repair in human embryonic kidney (HEK293T) cells expressing luciferase-tagged ELG1; HEK293T ELG1-luciferase reporter, luminescence, 16 h; DNA damage induced by 5-fluorouridine; Potency, µM (doses to about 46.1 µM), for inactives: at the highest dose activity change, negative = inhibition, most hits filed as inhibitors; 330,000 tested, 2.3% active; further: potency means the concentration at half of the fitted maximal effect; nearly all actives have a fitted effect of over 55% in size
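In this reporter screen, reduction of luminescence relative to DMSO vehicle indicated activity. Compounds and 5-fluorouridine were added together to 2,000 cells per well, incubated for 16 hr at 37 °C, then developed with ONE-Glo.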
Giardia killer: Small Molecules that selectively kill Giardia lamblia: qHTS; activity change, % at 7.66 µM, hits read low; Giardia lamblia trophozoite viability; 340,000 tested, 0.15% active; in the data active means activity change below about -80%; inconclusive means between about -30% and that limit;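 further: parasites exposed to compound for two days anaerobically before the ATP read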
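Luminescent ATP signal served as the viability read-out, measured 15-30 min after adding ATP detection reagent to trophozoites that had been incubated with compounds for 48 hrs at 37 deg C anaerobically at 100 cells/well.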
The depositor's hits bear a star; ? = inconclusive; · = no result shown. The list is not random: actives were taken first. Their share in the collection is about 5.5%. Unless noted, the call rests on the fitted dose curve; in most records, active means well fitted curve in the direction sought with a large enough effect; inconclusive means small, poorly fitted or top-dose-only effect, or another doubt; inactive means no such curve, though single readings can be large; an effect the other way counts as inactive or inconclusive. Unless noted, on the % scale 0 is the no-effect control and ±100 the full control effect.

SMILES | Coupling enz | Sfp inh | ELG1 repair inh | Giardia killer
Cc1ccc(C(C)C)c(OC/C(O)=C(\C#N)c2nc3ccccc3[nH]2)c1 | 1 | 18% | 16µM* | -3
COc1ccccc1CNC(=O)CN1C(=O)NC2(CCCCCC2)C1=O | · | · | 2% | -19
CCOc1ccc(C(=O)NC(=S)Nc2ccccc2N2CCCCC2)cc1[N+](=O)[O-] | -10 | 17% | -2% | 12
O=C(Nc1nc(-c2cccnc2)cs1)c1ccc(S(=O)(=O)N2CCOCC2)cc1 | 6 | 5% | ? | -14
CC1(C)CC(N2CCN(c3ccccc3)CC2)=CC(=[N+]2CCCC2)C1 | -2 | 12% | ? | 3
COc1ccc2c(c1)CCC1C2=NN(/C(C)=C\C(C)=O)C1c1ccc(F)cc1 (stereo not given) | -27 | 45µM* | -17% | -2
N#C/C(=C\c1ccccc1[N+](=O)[O-])C(=O)NCc1ccccc1 | -1 | -8% | 1.8µM* | -28
O=[N+]([O-])c1ccc(Cc2cncc(O)c2)cc1 | 1 | 14% | -9% | -15
CCOc1cc(N2CCOCC2)c(OCC)cc1NC(=O)CSc1ccccc1C(=O)O | · | · | -2% | -3
COc1cc(SC)ccc1C(=O)NNC(=O)c1cc(C)oc1C | · | · | ? | -28
Cc1sc2ncn(CC(=O)NCC(=O)N3CCN(c4ccccc4F)CC3)c(=O)c2c1C | 3 | 23% | 16% | 6
COc1ccc(N2CCN(C(=O)c3cc4c(-c5cccc(OC)c5)nn(C)c4s3)CC2)cc1 | 3 | -9% | ? | -4
Cc1ccc([N+](=O)[O-])cc1NC(=O)c1ccc(CSc2ccccc2)cc1 | 8 | 32µM* | 18% | -7
Cc1sc2nc(SCC(=O)N(C)c3ccccc3)n(C)c(=O)c2c1C | · | 0% | ? | 24
CC(=O)OCC1=C(C(=O)O)N2C(=O)[C@@H](NC(=O)CSc3ccncc3)[C@H]2SC1 | · | · | 12% | 17
CN(C)c1cc(N/N=C/c2ccccc2C(F)(F)F)nc(N(C)C)n1 | -26 | -11% | 16µM* | -2
COc1ccc(-c2nc(Cn3c(SCc4ccc(C)cc4)nc4ccncc43)c(C)o2)cc1OC | -1 | ? | 13µM* | -28
COc1cc(/C=N/NC(=O)COc2cccc(F)c2)ccc1OS(=O)(=O)c1ccc(C)cc1 | -5 | 12% | 18µM* | -8
COc1ccc(-c2cc(-c3nnc(COC(=O)c4ccncc4)o3)c3ccccc3n2)cc1OC | -3 | 5% | 18µM* | 14
O=C(c1ccc2c3n(nc2c1)-c1ccc(Cl)cc1CO3)N1CCCCC1 | -3 | 56µM* | ? | 12
CCOC(=O)N1CCC(N2Cc3cccc(C(=O)NCc4ccc(C)cc4)c3C2=O)CC1 | -1 | -16% | 16µM* | 11
C=CCOC(=O)C(C#N)c1nc2ccccc2nc1N1CCN(Cc2ccc3c(c2)OCO3)CC1 (stereo not given) | -6 | -8% | 16µM* | -2
CCOC(=O)c1sc2nc(C)nc(NCc3cccnc3)c2c1C | 2 | 11% | 15µM* | 7
CCOc1ccccc1NC(=O)c1cc(-c2cc(OC)c(OC)c(OC)c2)nc2ccccc12 | -2 | 0% | ? | 14
NC(=S)N/N=C1\CC(c2ccc3c(c2)OCCCO3)Oc2ccc(F)cc21 (stereo not given) | -9 | 1% | 3.7µM* | -29
SMILES | Coupling enz | Sfp inh | ELG1 repair inh | Giardia killer
CCOc1cc(CNc2ccc(N3CCCCC3)cc2)cc(Br)c1OCC(=O)NC(C)(C)C | 1 | -46% | -20% | 8
O=C(CS(=O)(=O)c1ccccc1)Nc1ncc([N+](=O)[O-])s1 | 8 | 20% | -2% | ?
c1cc2c(cc1CNc1ccc(N3CCOCC3)cc1)OCO2 | · | · | ? | 13
CCCCCCCCC[n+]1cccc2c3ccccc3ccc21 | 4 | -9% | ? | 2
CSc1ccc(/C=N/Nc2nc(C)cc(=O)[nH]2)cc1 | 1 | 56µM* | ? | -5
COC(=O)C(N)Cc1ccc(O)cc1 (stereo not given) | 4 | 8% | 0% | -21
Nn1c(SCC(=O)NNC(=O)c2ccccc2)nnc1-c1ccccc1F | · | · | 4% | -5
Cc1ccc(-c2csc3nnc(SCC(=O)Nc4nsc(-c5ccccc5)n4)n23)cc1 | 2 | -2% | · | 0
Cc1ccc(C(CNC(=O)c2ccco2)N2CCN(C)CC2)cc1 (stereo not given) | · | · | 19% | 7
COc1cc(CNC[C@H]2O[C@@H](n3cnc(C(N)=O)n3)[C@H](O)[C@@H]2O)ccc1OCc1cccc(Cl)c1 | · | · | · | -16
CCOC(=O)CN1C(=O)NC2(CCCc3ccccc32)C1=O (stereo not given) | 1 | 5% | 6% | -9
CCc1ccc2[nH]c(=O)c(CN(Cc3ccc(OC)cc3)Cc3nnnn3CCOC)cc2c1 | -74* | 13µM* | 0% | -1
CN(CCO)c1nc(N)c2c(N)nc3c(c2c1C#N)CC(=O)N3C1CCCC1 | -38* | 50µM* | 0% | ·
Cc1ccc(/C=N/NC(=O)CCCOc2ccc(Cl)cc2Cl)cc1 | -11 | 19% | -18% | -19
O=C(Nc1cc(Cl)ccn1)C1CCN(S(=O)(=O)c2cccs2)CC1 | -2 | 6% | 8.2µM* | -6
COc1ccccc1NC(=O)C1CCN(c2ncnc3c2nc2n3CCCCC2)CC1 | -1 | 1% | 9.2µM* | 2
Cc1cccc(NC(=O)c2ccccc2NC(=O)C2CCCCC2)c1C | 3 | 28µM* | 7% | 4
Cn1c(=O)c2c(nc(NN=C3CCCC3)n2C)n(C)c1=O | -5 | 22µM* | 10% | 26
Cn1c(/C=C/c2ccccc2)nc2ccccc21 | -10 | 10% | ? | ?
O=S1(=O)N=C(N/N=C/c2ccccn2)c2ccccc21 | -32* | 6% | 3% | -3
Cn1cnc2c(cnn2C)c1=O | · | · | · | -3
O=C(CCS(=O)(=O)c1ccccc1)N(CCCN1CCOCC1)c1nc2ccc(F)cc2s1 | · | · | ? | -1
COc1ccc2[nH]c(C)c(CCN(Cc3cccs3)C(=S)Nc3cccc(F)c3)c2c1 | -43* | 40µM* | 16µM* | -8
Cc1ccc(NC(=O)CN2C(=O)S/C(=C\c3ccc(-c4cccc(C(=O)O)c4C)o3)C2=O)cc1C | 3 | 45µM* | -4% | -22
COc1cc(CN2CCN(Cc3ccc([N+](=O)[O-])cc3)CC2)c([N+](=O)[O-])cc1OC | -2 | -28% | 18µM* | 9
Cc1ccc(S(=O)(=O)Nc2ccc(O)c3cccnc23)cc1 | -7 | 11% | 18µM* | -14
CCc1cc(C(=O)N2CCN(C(=O)c3ccco3)CC2)sc1C | · | · | 6% | 8
CN(Cc1ccco1)c1ncnc2ccc(-c3ccccc3Cl)cc12 | 0 | ? | 10% | 0

Source: PubChem (National Center for Advancing Translational Sciences (NCATS))
